Consider 111 molecules from PubChem BioAssay AID1508611 (The Scripps Research Institute Molecular Screening Center, 2020).

The whole screen tested about 6,700 compounds, of which about 20 (0.3%) were called active.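 Rule for the calls: active = mean percent activation in the counterscreen above 29.09%; inactive = the rest.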 This excerpt belongs to a sample that is enriched for actives.

The target in this test is Glucose-dependent insulinotropic receptor (Homo sapiens) (UniProt Q8TDV5). Description: off-target GPR119 activation – cell-based, PathHunter beta-arrestin, luminescence, triplicate, counter-screen for GPR151 activator project (AID 1508611). The conditions noted are these: GPR119 PathHunter beta-arrestin cells, 90 min, at 11.2 µM, stronger effect = higher value, 0 = compound-well median, 100 = enzyme-acceptor control. Background: A counterscreen serves to expose hits that act by an unwanted route or on another target.
Glucose-dependent insulinotropic receptor (Homo sapiens), sequence (Q8TDV5 whole entry, looked up): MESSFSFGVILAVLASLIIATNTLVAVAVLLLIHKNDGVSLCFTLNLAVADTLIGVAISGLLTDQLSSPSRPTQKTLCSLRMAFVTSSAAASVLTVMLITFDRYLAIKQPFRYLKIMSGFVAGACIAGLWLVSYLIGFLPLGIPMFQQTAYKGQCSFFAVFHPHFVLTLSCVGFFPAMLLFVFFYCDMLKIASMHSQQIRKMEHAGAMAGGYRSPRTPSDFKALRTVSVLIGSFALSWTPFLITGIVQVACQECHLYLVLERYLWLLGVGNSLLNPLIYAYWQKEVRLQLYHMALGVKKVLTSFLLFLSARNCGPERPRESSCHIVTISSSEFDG
For `O=C(CC1C(=O)NCCN1C(=O)c1ccc([N+](=O)[O-])cc1)Nc1cccc(Cl)c1` (stereo unspecified), the activation is 8.78% (inactive).
Then `CC(C)C(=O)NNS(=O)(=O)c1ccc([N+](=O)[O-])cc1`, with 0.04% (inactive); and `O=C(CCn1cnc2c(cnn2-c2ccc(F)cc2)c1=O)NCCC1=CCCCC1`, with 1.14% (inactive).
Then `CCN(CC)c1nc(Nc2ccccc2)nc(Nc2ccccc2)n1`, with 5.68% (inactive).
Then `COc1ccc(Br)cc1C(=O)NCC1COc2ccccc2O1` (stereo unspecified), with -9.64% (inactive); and `O=C(O)COc1ccc(N2C(=O)C(=O)/C(=C(\O)c3ccccc3)C2c2ccc(Cl)cc2Cl)cc1` (stereo unspecified), with 1.15% (inactive); and `C#CCOc1ccc(Br)cc1/C=C1\NC(=S)N(C)C1=O`, with -3.86% (inactive).
For the molecule `COc1ccccc1C(=O)N/C(=C\c1ccc2c(c1)OCO2)C(N)=O`, the activation was 4.53% (inactive).
Then `CC(C)C(=O)NC(C)c1nnc2n1CCN(Cc1ccc3cccnc3c1)CC2` (stereo unspecified), with 6.65% (inactive); and `CN(C)c1cccc(Nc2cc(C(=O)Nc3ccc(N4CCOCC4)cc3)ccn2)c1`, with -10.4% (inactive); and `CC(C)(C)NC(=O)Cc1coc2ccc3ccccc3c12`, with -5.33% (inactive).
Then `C=C(C)CSc1nc2sc3c(c2c(=O)n1-c1ccc(OC)cc1)CC(C)(C)OC3`, with 13.8% (inactive); and `CCOC(=O)c1ccc2nc(NC(=O)CSc3nc4ccccc4[nH]3)sc2c1`, with 6.61% (inactive).
Then `CN1C(=O)c2ccc(N3C(=O)c4cccc([N+](=O)[O-])c4C3=O)cc2C1=O`, with -8.76% (inactive); and `CC(/C=N\NC(=O)CSc1nc(C)cc(C)n1)=C\c1ccccc1`, with -12.7% (inactive); and `c1cncc(Nc2nc(NC3CC3)c3ncn(C4CCCCC4)c3n2)c1`, with -7.65% (inactive).
On to `COCCNC(=O)CSc1nccn1Cc1ccco1`, for which the activation was 5.14% (inactive).
Then `CCSc1nc2sccn2c(=O)c1C(=O)NC(Cc1ccccn1)C(F)(F)F` (stereo unspecified), with -3.52% (inactive); and `COc1ccc(-c2noc(N3CCC(C(=O)NCCCN4CCN(C)CC4)CC3)n2)cc1`, with 3.82% (inactive).
Then `O=C(Cn1c(=S)nc2ccccn21)N1CCc2ccccc2C1`, with 4.38% (inactive); and `C=CCN1C(=O)CC(C(=O)OC)C12CCN(C1CCN(C(=O)OCC)CC1)CC2` (stereo unspecified), with -5.11% (inactive); and `COc1cccc(-c2nnc(NC(=O)CSc3ccccc3)o2)c1`, with 6.53% (inactive).
Then `CCOc1ccc(NC(=O)COc2cccc(C)c2C)cc1`, with 6% (inactive); and `Cc1ccc(C2=NC(c3cc(Br)ccc3F)NC(c3cc(Cl)ccc3O)C2)cc1` (stereo unspecified), with 6.67% (inactive).
For `COc1ccc(OC)c(S(=O)(=O)Oc2ccc(Cl)c3cccnc23)c1`, the activation was 14.7% (inactive).
As for `CCCCc1ccc(N=Cc2nc(-c3cccc4ccccc34)oc2O)cc1`, the activation was -7.98% (inactive).
Then `COc1cccc(C(=O)NC(=S)Nc2ccc(OC)cc2OC)c1`, with 5.05% (inactive); and `CC(C)c1ccc(Nc2nccn3c(-c4cccc(CO)c4)cnc23)cc1`, with 15.7% (inactive); and `CC(C)n1c(Nc2ccc3ncccc3c2)nc2c(NC3CC3)ncnc21`, with 3.65% (inactive).
Then `Cc1nc2cc(C(=O)NCc3ccc4c(c3)OCO4)ccc2n1-c1ccc(OCc2ccccc2)cc1`, with -11.3% (inactive).
Then `CN(Cc1nc(-c2ccc3c(c2)OCO3)no1)C1CCCc2ccccc21` (stereo unspecified), with 0.92% (inactive).
`O=C1CCC(CCNCCOc2ccccc2)N1CCc1ccccc1` (stereo unspecified): the activation was 12.1% (inactive).
Take `COc1ccc(C(=O)Nc2ccc(S(=O)(=O)NC(C)C)cc2)cc1`: the activation is 13.4% (inactive).
Then `COc1ccc(C(=O)Cc2cc3ccccc3oc2=O)c(OC)c1`, with -8.7% (inactive); and `CC(=O)Nc1ccc(NC(=O)c2ccc3nc(Br)sc3c2)cc1`, with -3.64% (inactive); and `c1ccc(-c2ccc(OCCCNCCN3CCOCC3)cc2)cc1`, with -6.67% (inactive).
Then `Cc1ccccc1C(=O)NCc1nc(-c2ccc(Cl)cc2)no1`, with 10.3% (inactive); and `CCc1ccc(-n2c(C)c(C)n3c4c(=O)n(CC)c(=O)n(C)c4nc23)cc1`, with -2.08% (inactive); and `COc1ccc([N+](=O)[O-])cc1NC(=O)C1CC(Cl)=CCC1C(=O)O` (stereo unspecified), with -0.8% (inactive).
Then `CCc1nnc2n1N(C(C)=O)C(c1ccc3c(c1)CCCC3)=C(C(C)=O)S2`, with 3.36% (inactive).
As for `CC1CCN(C(=O)C(NS(=O)(=O)c2ccc3c(c2)oc(=O)n3C)C(C)C)CC1` (stereo unspecified), the activation was 6.52% (inactive).
Then `COc1ccccc1NC(=O)NCc1nc(-c2ccc(OC)c(OC)c2)no1`, with -3.49% (inactive).
Then `COc1ccc(-c2nnc(SCCC#N)o2)cc1`, with -4.81% (inactive).
Then `C=CCNC(=O)C(=O)NCC1OCCCN1S(=O)(=O)c1ccccc1` (stereo unspecified), with -6.88% (inactive); and `CCOC(=O)c1cc2cc(-c3c(C)oc4cc(OC(C)=O)ccc4c3=O)ccc2o1`, with -2.06% (inactive); and `CCc1ccc(-c2ccc(C3CCC(CC)CC3)cc2)nc1` (stereo unspecified), with -6.15% (inactive).
Take `COc1cccc(C2SCC(=O)N2c2cccc(C)c2)c1OC` (stereo unspecified): the activation was 13.2% (inactive).
Then `Cc1cccc(NC(=O)CSc2nc3[nH]ncc3c(=O)[nH]2)c1`, with 0.57% (inactive); and `FC(F)(F)c1ccc(Cn2cnc3c(NCc4cccc(C(F)(F)F)c4)nc(Nc4ccc(N5CCOCC5)cc4)nc32)cc1`, with -10.4% (inactive).
Then `O=C(c1cc([N+](=O)[O-])ccc1NC1CCCCC1)N1CCOCC1`, with -18.9% (inactive); and `Cc1ccc[n+](-c2ncnc(N)c2[N+](=O)[O-])c1`, with -3.57% (inactive); and `COc1cc(NC(=O)c2sc3ncnc(N4CCCCC4)c3c2C)cc(OC)c1OC`, with 0.56% (inactive).
Then `CCN1/C(=C/c2ccc3cc(C)ccc3[n+]2CC)Sc2ccc(-c3ccccc3)cc21`, with 0.91% (inactive); and `CCC(C)Nc1nc2c(c(=O)[nH]c(=O)n2C)n1CC(O)COC(C)C` (stereo unspecified), with -3.29% (inactive).
As for `CC(C(=O)NCCN1CCOCC1)n1c2ccccc2c2cn[nH]c(=O)c21` (stereo unspecified), the activation is 5.53% (inactive).
Then `COc1cc(C(C)=Nc2c(C)n(C)n(-c3ccccc3)c2=O)cc(O)c1OC`, with 3.69% (inactive); and `CC(=O)Cn1c(=O)c2c(nc3n2CCCN3c2ccc(Br)cc2)n(C)c1=O`, with 8.64% (inactive); and `Cc1ccc(NC(=O)c2cccc(N(C)C)c2)cc1NC(=O)c1ccc(O)cc1`, with -0.12% (inactive).
Take `Brc1cnc(NC2CCCCC2)nc1`: the activation is 4.03% (inactive).
Then `CC(C)CCSc1nc2c(c(=O)n1Cc1ccco1)C1(CCCCC1)Cc1ccccc1-2`, with -4.2% (inactive); and `Clc1ccccc1C1C=C(c2ccc(I)cc2)Nc2nnnn21` (stereo unspecified), with -6.17% (inactive).
Then `COc1ccc(C(=O)Nc2sc3c(c2C(N)=O)CCCC3)cc1`, with -10% (inactive); and `COCCn1c(C)cc(C(=O)CSc2nnc(-c3ccccc3)o2)c1C`, with 0.76% (inactive); and `CCOc1ccc(N2C(=O)C3C4c5ccccc5C(C(C)O)(c5ccccc54)C3C2=O)cc1` (stereo unspecified), with -4.77% (inactive).
Then `O=C(NCCOc1ccccc1)c1cnc(N2CCN(c3ccccn3)CC2)s1`, with 1.31% (inactive); and `CCN(CC)C(=O)C1CCCN(c2cccc(C(=O)NCCc3ccc(OC)cc3)n2)C1` (stereo unspecified), with -12.6% (inactive).
`O=C(CCc1ccccc1)Nc1cccc(C(=O)N2CCOCC2)c1`: the activation was -6.29% (inactive).
Then `COc1ccccc1C1C(C(N)=O)=C(C)Nc2nc(CCCO)nn21` (stereo unspecified), with -6.42% (inactive); and `O=S(=O)(c1ccc(F)cc1)N1CCN(CCCc2ccccc2)CC1`, with 15.2% (inactive).
On to `CCOC(=O)c1sc(NC(=O)CSc2ncccn2)c(C#N)c1C`, for which the activation was 2.97% (inactive).
Consider `O=C(Cn1c(=O)n(Cc2cccs2)c(=O)c2cccnc21)Nc1ccc(F)cc1`, for which the activation was -1.72% (inactive).
Then `COCCNC(=O)c1cc2c(=O)n3ccccc3nc2n(CCc2ccccc2)c1=N`, with 3.06% (inactive); and `C[C@H]1Cc2c(COc3ccccc3)nc3c(c2CO1)CN(C(=O)NCc1ccco1)CC3`, with 9.06% (inactive); and `C=CCSC1=C(C#N)C(c2ccc(Cl)cc2Cl)CC(=O)N1` (stereo unspecified), with -2.2% (inactive).
Then `O=C(/C=C/Nc1ccccc1NS(=O)(=O)c1ccc([N+](=O)[O-])cc1)c1ccco1`, with -7.75% (inactive).
Then `CCOC(=O)C1=C(CC)OC(N)=C(C#N)C1c1ccc(C(F)(F)F)cc1` (stereo unspecified), with -9.1% (inactive); and `CCOc1ccc(NC(=O)N2CCN(CC)CC2)cc1`, with 6.5% (inactive).
In the case of `C=CCN(c1ccc(C(=O)Nc2ccc(OCc3ccccc3)cc2)cc1)S(C)(=O)=O`, the activation was -10.1% (inactive).
Then `C/C(=N/N1CCN(Cc2ccc(C)cc2C)CC1)c1ccc([N+](=O)[O-])cc1`, with -0.84% (inactive); and `COc1cc(OC)cc(C(=O)Nc2ccc3c4c(cccc24)CC3)c1`, with 9.11% (inactive).
Then `COc1ccc(C2=NN(C(=O)c3cc(OC)c(OC)c(OC)c3)C(c3ccc(Cl)cc3)C2)cc1OC` (stereo unspecified), with 10.6% (inactive); and `COc1cc([N+](=O)[O-])ccc1NC(=S)NCc1cc(C)n(C)n1`, with -4.23% (inactive).
For the molecule `COc1ccc(NC(=S)N2CCN(S(=O)(=O)c3ccc(F)cc3)CC2)c(OC)c1`, the activation is -3.67% (inactive).
As for `CCC1C(=O)NCCN1Cc1ccc2c(c1)CN(Cc1c[nH]c3ccccc13)CCO2` (stereo unspecified), the activation is -4.8% (inactive).
For `O=c1[nH]c(=S)[nH]c(O)c1C=Nc1ccc(F)c(Cl)c1`, the activation was 5.32% (inactive).
Then `O=C(COc1ccc(S(=O)(=O)NCCc2ccccc2)cc1)NC1CC1`, with -10.3% (inactive); and `O=C(CC12CC3CC(CC(C3)C1)C2)Nc1ccc2oc(=O)ccc2c1`, with -8.76% (inactive); and `CC(C)(C)C1(O)CCN2C[C@H]3c4ccccc4CCc4cccc(c43)[C@@H]2C1` (stereo partly specified), with 2.66% (inactive).
Then `CCN1CCCC1CNc1nc(=S)[nH]c2ccccc12` (stereo unspecified), with -5.74% (inactive).
Take `COc1cc2nc(-c3cccc(C(C)=O)c3)nc(Nc3ccc(N4CCOCC4)cc3)c2cc1OC`: the activation is 1.25% (inactive).
For `Cc1ccccc1CC1(CO)CCCN(Cc2ccncc2)C1` (stereo unspecified), the activation was -3.82% (inactive).
Then `Cc1nnc(SCC(=O)NCc2ccccc2)s1`, with -8.49% (inactive).
Then `Cc1ccc(NCC(=O)N/N=C\c2ccc(I)o2)cc1`, with -0.01% (inactive); and `CCCOC(=O)C1=C(C)NC(=O)NC1c1ccc(Br)cc1` (stereo unspecified), with -8.21% (inactive); and `Cc1ccc(NC(=O)CSc2nnc(-c3ccc(N)cc3)n2C)cc1Cl`, with 5.44% (inactive).
Consider `O=C(Cc1cccs1)Nn1c(-c2cccc([N+](=O)[O-])c2)nc2ccccc2c1=O`, for which the activation was 13.2% (inactive).
Then `O=C(NCc1nnc(SCC(=O)N2N=C(c3cccs3)CC2c2ccc(F)cc2)n1Cc1ccccc1)c1cccc(F)c1` (stereo unspecified), with -10.8% (inactive); and `CCCOC1(C(F)(F)F)NC(=O)N(c2ccc(C(C)C)cc2)C1=O` (stereo unspecified), with -7.99% (inactive); and `O=C(CC1C(=O)NCCN1Cc1ccc2ccccc2c1)NCCCn1cccn1` (stereo unspecified), with 1.24% (inactive).
As to `COc1nc(Nc2ccccc2)nc(-c2c(C)noc2C)n1`, the activation is -7.06% (inactive).
Then `COC(=O)NNC(=S)Nc1cc(S(=O)(=O)N(C)C)ccc1C`, with -12.9% (inactive).
Then `c1ccc(-c2nc(-c3cccs3)[nH]c2-c2cccs2)cc1`, with -1.67% (inactive); and `COc1ccc(N2C(=O)C(Cl)=C(Nc3ccc(C)cc3)C2=O)cc1`, with 9.02% (inactive); and `COc1ccc(/C=C(\C#N)C(=O)Nc2cccc(S(=O)(=O)N3CCCCC3)c2)cc1`, with -10.3% (inactive).
Then `Cc1cc(Nc2ccc(F)cc2)n2cnnc2n1`, with -9.37% (inactive); and `O=C(C(Cc1ccccc1)N1C(=O)C2C3c4ccccc4C(c4ccccc43)C2C1=O)N1CCOCC1` (stereo unspecified), with 7.72% (inactive); and `CC(C)n1c(=O)[nH]c2c(C(N)=O)nc(-c3ccc(-c4ccccc4)cc3)nc21`, with 8.53% (inactive).
With `COc1ccc(OC)c(NC(=O)CSc2nnc3[nH]c(=O)c(C)c(C)n23)c1`, the activation was 3.38% (inactive).
Then `COc1ccc(-c2cc(N)n(S(=O)(=O)c3ccccc3)n2)c(OC)c1`, with -9.92% (inactive).
Then `CCCCOc1ccccc1CNCC`, with 0.16% (inactive); and `COc1ccc2c(c1)C=C(CN1CCN(CC3CCCCC3)C(CCO)C1)CO2` (stereo unspecified), with 10.3% (inactive).
